# Rows were chosen to be rich in hits. Some 14% of all compounds tested hit in one or more screens of this group.
# USP30 block – human USP30 deubiquitinase inhibition; purified USP30, Ub-rhodamine cleavage fluorescence; 47,000 tested, 5.3% active; AID 1645860; inhibition, % at 25 µM; Q70CQ3
# USP10 inh – inhibitors of human USP10 deubiquitinase | Q14694 | purified USP10, Ub-rhodamine fluorescence, 60 min | inhibition, % at 20 µM | 47,000 tested, 1.1% active | AID 1645856
# Target sequence (Q14694 whole entry, looked up): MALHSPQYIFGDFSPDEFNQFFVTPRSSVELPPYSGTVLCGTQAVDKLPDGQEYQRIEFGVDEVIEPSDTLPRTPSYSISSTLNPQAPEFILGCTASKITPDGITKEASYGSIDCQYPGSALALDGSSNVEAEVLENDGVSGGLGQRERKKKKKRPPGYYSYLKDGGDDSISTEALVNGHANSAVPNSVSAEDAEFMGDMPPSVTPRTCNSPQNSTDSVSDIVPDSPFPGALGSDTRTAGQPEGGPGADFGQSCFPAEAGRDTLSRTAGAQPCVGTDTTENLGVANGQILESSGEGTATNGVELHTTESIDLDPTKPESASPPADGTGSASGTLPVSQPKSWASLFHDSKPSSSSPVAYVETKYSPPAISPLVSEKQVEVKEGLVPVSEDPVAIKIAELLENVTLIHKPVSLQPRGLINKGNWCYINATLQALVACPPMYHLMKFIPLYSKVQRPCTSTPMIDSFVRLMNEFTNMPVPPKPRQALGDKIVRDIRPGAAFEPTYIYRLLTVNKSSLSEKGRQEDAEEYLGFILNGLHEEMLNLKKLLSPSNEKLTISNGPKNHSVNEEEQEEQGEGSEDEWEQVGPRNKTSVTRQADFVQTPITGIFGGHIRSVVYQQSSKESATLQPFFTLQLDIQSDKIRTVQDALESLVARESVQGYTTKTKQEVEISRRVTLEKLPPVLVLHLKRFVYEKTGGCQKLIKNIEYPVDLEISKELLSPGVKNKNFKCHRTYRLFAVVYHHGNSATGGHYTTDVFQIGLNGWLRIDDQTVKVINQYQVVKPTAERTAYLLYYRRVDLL
# USP28 inh – human USP28 deubiquitinase inhibition | inhibition, % at 25 µM | 47,000 tested, 3% active | purified USP28, Ub-rhodamine cleavage fluorescence, 30 min | Q96RU2
# USP17 inh – inhibitors of human USP17 deubiquitinase; A8MUK1; purified USP17, Ub-rhodamine cleavage fluorescence, 3 h; inhibition, % at 50 µM; 47,000 tested, 6.5% active
# USP8 inh – human USP8 deubiquitinase inhibition; inhibition, % at 20 µM; 47,000 tested, 4.2% active; purified USP8, Ub-rhodamine cleavage fluorescence, 30 min
# Numbers stand for hits; - = inactive; . = no result shown. Rule as the data show it: active = inhibition above about 30%; inactive = the rest.
SMILES,USP30 block,USP10 inh,USP28 inh,USP17 inh,USP8 inh
COc1ccc(CN(C(=O)c2cc(-c3ccccc3)on2)C2CCS(=O)(=O)C2)cc1 (centres undefined),-,-,-,-,-
O=S(=O)(c1ccccc1)c1csc(S(=O)(=O)N(Cc2ccccn2)Cc2ccccn2)c1,-,-,-,-,-
C=C[C@@]1(C)C=C(C)[C@@H]2[C@@H]3[C@H](Oc4ccc(cc4)C[C@@H]4C(=O)NC(=O)[C@H]4C(=O)[C@H]31)[C@@H]1[C@@H](C)C[C@@H](C)C[C@]12C,-,-,-,-,-
Cc1ccc2c(c1C)NC(=O)[C@]21N2CCC[C@H]2[C@@H](C(=O)c2cc3ccccc3o2)[C@]12C(=O)Nc1ccccc12,-,-,-,44,-
CC(C)(C)C(=O)NC(c1ccccc1)c1nnc(N2CCOCC2)o1 (centres undefined),-,-,74,-,-
O=C(NC1CC1)C1c2ccccc2C(=O)N(C2CCCC2)C12CCCCC2 (centres undefined),-,-,-,-,-
Cc1cccc(S(=O)(=O)Nc2ccc3c(c2)N(C)C(=O)C(C)(C)CO3)c1,-,-,-,-,-
CN=C(N)NCCC/C=C/CCCC(C)CC(C)C1OC(=O)/C=C/C(C)C(O)CC(O)C(C)C(O)CCC(C)C(O)CC2(O)OC(CC(OC(=O)CC(=O)O)CC(O)CC(O)C(C)C(O)/C=C/C1C)CC(O)C2O (centres undefined),-,-,53.1,-,-
O=C(Nc1c(C(=O)N2CCOCC2)oc2ccccc12)c1c(F)cccc1F,-,-,-,-,-
Cc1cc2c(cc1CCc1cc3c(cc1C)OCO3)OCO2,-,-,-,-,-
CC(C)OC(=O)c1cc2c(ccn2-c2ccc(F)cc2)n1CC(=O)N(C)C1CCCCC1,-,-,-,-,60
COc1ccc(OC)c(NC(=O)c2ccc(C)c(F)c2)c1,-,-,-,-,-
COc1ccc(-n2nnc(C(=O)NC3CC3)n2)cc1,-,-,-,-,-
COc1ccc(Cl)cc1-c1nc(-c2cccnc2)no1,-,-,-,35,-
COc1ccc(C(=O)/C=C\c2cn(-c3ccccc3)nc2-c2cccs2)cc1,-,-,-,-,-
Cc1sc(NC(=O)/C=C/c2ccco2)nc1-c1ccccc1,-,-,54,-,-
Cc1nn2c(S(=O)(=O)Nc3cc(F)ccc3C)c(C)nc2s1,-,-,-,-,-
Cc1ccc2nc(Nc3nc(-c4cnc(N5CCCC5)nc4C)cc(=O)[nH]3)nc(C)c2c1,-,-,-,-,-
CCOc1cc(-c2noc(-c3ccccc3)n2)ccc1OCC(=O)Nc1ncccc1C,32,-,-,38,-
COc1cc(NC(=O)c2ccco2)c(C(=O)OCC(=O)c2c[nH]c3ccccc23)cc1OC,-,-,-,-,44
Cc1c(N2CCN(S(=O)(=O)c3ccc(F)c(F)c3)CC2)c(=O)n(C)c(=O)n1C,36.6,-,-,43.6,-
Cn1c(=O)[nH]c(=O)c2c1nc(N1CCN(C(c3ccccc3)c3ccccc3)CC1)n2CCSc1ncccn1,30,-,-,-,-
O=C(Nc1sc2c(c1CN1CCOCC1)CCCC2)c1ccco1,-,-,-,-,-
Cc1ccc(C(=O)Nc2ccc(Cl)cn2)c(C)c1,-,-,-,-,-
O=C(Nc1ccc(Cl)cn1)c1nn(C2CCS(=O)(=O)C2)c2c1CCCC2 (centres undefined),-,-,-,38,-
SMILES,USP30 block,USP10 inh,USP28 inh,USP17 inh,USP8 inh
COc1cccc(-c2nnc(-c3ccccc3NC(=O)c3ccc(C(C)(C)C)cc3)o2)c1,-,-,-,-,-
CCCOc1ccc(/C(O)=C2\C(=O)C(=O)N(CCN(C)C)C2c2ccc(C)cc2)cc1 (centres undefined),-,-,-,-,-
CCn1nc(C)c(CNC(=O)c2[nH]c3ccc(C)cc3c2NC(=O)c2cccc(C)c2)c1C,88,-,-,77,-
O=C(Nc1ccc2c(c1)OCO2)c1ccc(CN2CCc3ccccc3C2)cc1,-,-,31,-,-
CCCn1nnc2cc(S(=O)(=O)N3CCCC(C(=O)NCCc4ccco4)C3)ccc21 (centres undefined),-,-,-,39,-
O=C(CSc1ccc2nnc(-c3ccc(Cl)cc3)n2n1)c1ccccc1,-,-,-,-,-
O=c1cc(CN2CCc3ccccc3C2)nc2nc(NCc3ccccc3)[nH]n12,-,-,-,-,-
c1cncc(-c2cnc3sc(NCC4CCOCC4)nn23)c1,-,-,-,-,-
O=c1cc(CN2CCc3ccccc3C2)nc2nc(NCc3ccc(Cl)cc3)[nH]n12,49,-,30,-,-
O=C(Nc1ccccc1N1CCOCC1)C1Cc2ccccc2CN1S(=O)(=O)c1ccccc1F (centres undefined),-,-,-,-,30.6
NS(=O)(=O)c1ccc(CCNc2ccn3nc(-c4ccccc4)cc3n2)cc1,-,-,-,31,-
O=C(Nc1cccc2cccnc12)c1nn(C2CCS(=O)(=O)C2)c2c1CCCC2 (centres undefined),-,-,-,-,-
CNc1cncc(C2CCN(C(=O)c3ccn(C)n3)CC2)n1,-,-,-,-,-
Cn1cnnc1-c1cccc(NC(=O)Nc2cccc3ccccc23)c1,-,-,-,41.8,69.9
O=C(NCc1ccco1)C1CCN(S(=O)(=O)c2cccc3cnccc23)CC1,-,-,-,34,-
COc1ccccc1NC(=O)c1cncc(NS(=O)(=O)c2ccccc2)c1,-,-,-,-,-
O=C(O)c1cc([N+](=O)[O-])ccc1N1CCC(Cc2ccccc2)CC1,30.9,-,-,-,-
Cc1cccc(CNC(=O)Cn2c(=O)c(C)nc3cc(C)c(C)cc32)c1,-,-,-,-,32.5
COc1ccc(OCC(=O)NCc2ccc(-c3ncncc3-c3cc(C)no3)cc2)cc1,-,-,-,-,-
Cc1nnc(-c2coc(S(=O)(=O)N3CCN(c4ccccc4F)CC3)c2)o1,39,-,-,-,-
COc1ccc(Nc2ncc3c(n2)CCCC3=O)cc1,-,-,-,-,-
CC1(C)CC(=O)c2ccc(OCc3ccc([N+](=O)[O-])cc3)cc2O1,-,-,35.7,-,-
CCOC(=O)N1CCN(C(=O)Cc2csc(NC(=O)c3ccc(=O)[nH]c3)n2)CC1,-,-,-,-,-
Cc1ccc(NC(=O)CCc2nnc3ccc(N4CCCC4)nn23)nc1,-,-,-,-,-
CC(C)OCCCN1C(=O)C2C(C(=O)Nc3ccc(Oc4ccccc4)cc3)C3C=CC2(O3)C1C(=O)NC1CCCCC1 (centres undefined),-,-,-,51,-
SMILES,USP30 block,USP10 inh,USP28 inh,USP17 inh,USP8 inh
Cc1sc2ncnc(OCc3ccc(F)cc3Cl)c2c1C,-,-,58,-,-
Cc1nc(CC(=O)Nc2c(C)cccc2C)cs1,-,-,-,-,-
CC(C)Cc1nc2sc3c(SCc4ccc(Br)cc4)ncnc3c2c2c1COC(C)(C)C2,-,-,-,-,-
CC(Sc1ncnc2nc[nH]c12)C(=O)Nc1ccc(Br)cc1F (centres undefined),-,-,-,-,74
N#Cc1ccc(Oc2nc(F)c(Cl)c3c2N(CC2CCCO2)CCS3(=O)=O)cc1 (centres undefined),-,-,-,47,71
CSc1ncccc1C(=O)Nc1ccnn1Cc1ccccc1,-,-,-,-,-
